Compound activity from PubChem.
IMPase cell inh – membrane-permeable compound that blocks inositol monophosphatase; CHO-M1 cells, IP1 accumulation, HTRF TR-FRET ratio; inhibition (IP1 accumulation), % at 46.1 µM; 120,000 tested, under 10 active; P97697; active means well fitted curve in the direction sought with a large enough effect in the signal ratio, not every such curve was filed as active; inconclusive means small, poorly fitted or top-dose-only effect, or a change in a side signal; inactive means no such curve, though single readings can be large or run the other way; the % refers to the signal ratio;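 further: cells stimulated with carbachol in lithium chloride buffer; plate controls were DMSO basal wells for no effect and reference inhibitor wells for full effect; higher means more IMPase inhibition seen as more IP1 and lower FRET ratio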
Target sequence (P97697 whole entry, looked up): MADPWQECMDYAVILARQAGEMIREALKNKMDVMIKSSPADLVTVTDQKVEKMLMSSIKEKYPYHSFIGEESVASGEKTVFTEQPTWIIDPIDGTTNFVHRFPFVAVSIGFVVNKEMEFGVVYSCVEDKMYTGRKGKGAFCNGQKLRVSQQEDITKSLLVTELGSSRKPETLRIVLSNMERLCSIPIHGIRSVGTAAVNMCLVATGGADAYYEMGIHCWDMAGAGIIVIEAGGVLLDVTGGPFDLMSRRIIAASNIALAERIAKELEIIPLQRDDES
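In this qHTS, compounds (final up to 46 uM) act on CHO-M1 cells that are then activated through the M1 receptor with carbachol, in pH 7.4 buffer containing 50 mM LiCl, for 30 min. IP1 accumulation is quantified by the IP-One immunoassay.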
IMPase Li cell – membrane-permeable IMPase blocker, potentiated with lithium. CHO-M1 cells, IP1 TR-FRET (IP-One), carbachol + lithium. Potency, µM (top dose mostly 59.4 µM), inactives show at the highest dose activity, negative = IMPase inhibition, usual class: inhibitors. actives 0.35% (n = 210,000);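 further: IP1 builds up when IMPase is blocked and the TR-FRET signal falls; potency means the concentration at half of the fitted maximal effect; plate controls were basal vehicle for no effect and high inhibitor control for full effect; nearly all actives have a fitted effect of over 50% in size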
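CHO cells stably expressing M1 receptor (2000/well, cultured 16–30 h) treated 30 min at 37C with compound plus low lithium. Cytosolic IP1 by TR-FRET (665/620 ratio and 620 channel) after 10 min lysis; AC50 by Hill fit.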
NPSR antagonist – blocks cAMP signaling of the human neuropeptide S receptor. CHO-NPSR cells, cAMP TR-FRET, antagonist mode. actives 1% (n = 220,000). Potency, µM (top dose mostly 38.3 µM), without a hit: top-dose activity change, negative = inhibition, actives largely listed as inhibitors. Q6W5P4; further: potency means the concentration at half of the fitted maximal effect; nearly all actives have a fitted effect of over 50% in size
Target sequence (Q6W5P4 whole entry, looked up): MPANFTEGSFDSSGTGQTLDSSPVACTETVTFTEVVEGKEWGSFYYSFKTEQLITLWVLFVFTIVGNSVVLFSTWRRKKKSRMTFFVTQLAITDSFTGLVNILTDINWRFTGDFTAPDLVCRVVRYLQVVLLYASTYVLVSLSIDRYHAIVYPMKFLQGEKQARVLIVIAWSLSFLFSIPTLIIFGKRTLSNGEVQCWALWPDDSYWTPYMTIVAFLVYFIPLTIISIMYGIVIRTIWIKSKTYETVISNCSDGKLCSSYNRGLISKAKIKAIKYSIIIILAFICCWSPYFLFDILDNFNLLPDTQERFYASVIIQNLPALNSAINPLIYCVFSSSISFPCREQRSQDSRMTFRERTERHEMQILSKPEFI
Starred values were filed as active, the others as inactive; u = inconclusive; x = no result given; [ ] = remark or other dose. This excerpt belongs to a sample that is enriched for hits. Unless noted, the call rests on the fitted dose curve; in most records, active means well fitted curve in the direction sought with a large enough effect; inconclusive means small, poorly fitted or top-dose-only effect, or another doubt; inactive means no such curve, though single readings can be large; an effect the other way counts as inactive or inconclusive. Unless noted, on the % scale 0 is the no-effect control and ±100 the full control effect.

SMILES	IMPase cell inh	IMPase Li cell	NPSR antagonist
N[C@H](Cc1ccc(F)cc1)C(=O)O	0	x	x
O=C(O)Cc1c(C(=O)O)[nH]c2ccc(C(=O)O)cc12	x	x	11%
CCCc1nc2c(=O)n(C)c(=O)nc-2n(C)n1	x	11%	7.9µM*
O=S1(=O)c2ccccc2N=NN1Cc1ccc(Cl)c(Cl)c1	8	-9%[38.3 µM]	-5%[46.1 µM]
Cc1ccc(SCC(=O)Nc2nccs2)cc1	x	4%	-13%
CCCCC1=CC2=CC(=O)C(C)(OC(=O)c3cnc4ccccc4n3)C(=O)C2=CO1 (centres undefined)	x	-7%	26%
CCn1c(N)nc2c1c(=O)n(C)c(=O)n2C	-4	21%[38.3 µM]	-2%[46.1 µM]
Nc1ccc2nc(-c3ccccc3)sc2c1	u	11µM*	-11%[46.1 µM]
Cn1c(=O)c(=O)n(C)c2cc(S(=O)(=O)NCCOc3ccccc3Cl)ccc21	x	-2%	2%
CS(=O)(=O)c1sc2nc(-c3cccs3)cc(-c3ccccc3)c2c1N	u	u	10µM*
CC(=O)N1CCc2cc(C(=O)CN3CCN(c4ccccn4)CC3)ccc21	x	x	19%
O=C1C(=C(O)c2ccccc2)C(=O)c2ccccc21	2	2%[38.3 µM]	-13%[46.1 µM]
N#CC(Cc1ccc(O)c(O)c1)C(=O)N1CCc2ccccc21 (centres undefined)	x	38%	-13%[46.1 µM]
O=C(O)c1cc(-c2ccc3c(c2)OCO3)nc2ccc(Br)cc12	x	11µM*	6.3µM*
Cc1ccc(C)c([C@@H]2NC(=O)c3ccccc3N2)c1	x	0%	x
CC(C)=CCNc1ncnc2c1c(C#N)cn2[C@H]1O[C@@H](CO)[C@@H](O)[C@@H]1O	x	2%	x
N#Cc1cccc(-c2nc(NCCN3CCOCC3)c3ccccc3n2)c1	x	17%	x
Cc1ccc(C(=O)C2=C(O)C(=O)N(Cc3ccccc3)C2c2cccnc2)o1 (centres undefined)	u	10µM*	29%[46.1 µM]
Cn1c(=O)c(-c2cc(F)cc(F)c2)nc2cnc(Nc3ccccc3)nc21	x	6%	x
O=c1c2c(-c3cccs3)csc2[nH]c(=S)n1-c1ccccc1	u	10µM*	u
CSc1nc(-c2ccc(Cl)cc2)c(C#N)c(=O)[nH]1	x	-13%	-20%
COc1ccc(-c2nc3cnc(N4CCOCC4)nc3n(Cc3cccs3)c2=O)cc1	x	2µM*	x
Fc1ccc(CSc2nc3ncc(Br)cc3[nH]2)cc1	3	14µM*	u
CC(=O)N1CCc2c(sc(NC(=O)c3ccc([N+](=O)[O-])o3)c2C#N)C1	x	34%	2.5µM*
COc1ccc(N=Cc2c(O)c3ccccc3n2C(C)=O)cc1	x	x	-28%
SMILES	IMPase cell inh	IMPase Li cell	NPSR antagonist
COc1ccc(-c2c([C@H]3[C@H]4C=CC[C@@H](C)[C@@H]4C(=O)N3Cc3ccccc3)ccc3ccccc23)cc1OC	x	x	6.3µM*
COc1ccccc1C1C(C(=O)c2cc3ccccc3o2)=C(O)C(=O)N1CCN1CCOCC1 (centres undefined)	-24	32µM*	8%[46.1 µM]
O=C(CSc1nc2ccccc2c(=O)n1Cc1ccccc1)NCc1ccco1	-20	10µM*	20%[46.1 µM]
CCc1nc2nc(C)cc(Nc3ccc(OC)cc3OC)n2n1	7	x	x
O=C(CNC(=O)c1ccccc1F)OCc1nc2ccccc2s1	x	-2%	8%
O=C(CSc1ncccc1-c1nc2ccccc2[nH]1)N1CCN(c2ccccc2F)CC1	u	10µM*	1%[46.1 µM]
Cc1cc(C(=O)N/N=C/C(Cl)=C/c2ccccc2)c(C)o1	x	x	47%
O=C(Cc1ccc(Cl)cc1)N/N=C/c1ccncc1	x	-5%	3%
CN(C)C(=O)OC1=C(c2ccccc2)Sc2ccccc2-n2cccc21	x	10%	x
C=C(C)C(=O)c1cccs1	x	2%	x
N[C@H](CS)C(=O)O	x	-5%	x
CC(C)(C)C(=O)[C@H](C(c1ccccc1)N1CCOCC1)N1CCOCC1 (some centres undefined)	x	8%	x
Cc1ccc(-n2c(-c3ccc(Br)cc3)c[n+]3c2CCc2ccc4cccnc4c2-3)cc1	-6	19%[38.3 µM]	10µM*
Cc1ccc(-c2cc(C(=O)NCc3cnn(C)c3)c3cc(Br)ccc3n2)cc1	-3	u	u
COc1ccc(NC(=O)Cn2c(CCC(=O)O)ccc2-c2ccc(C)cc2)cc1	x	15%	-5%
Nc1ccc(-c2nc3ccccc3[nH]2)cc1	3	2%[38.3 µM]	-17%[46.1 µM]
Cc1cccc(N(C(=O)C(F)(F)F)C(C(=O)NC2CCCCC2)c2cccs2)c1 (centres undefined)	4	19%[38.3 µM]	-22%[46.1 µM]
Cc1c(C)n(CCC#N)c2ccccc12	x	-1%	18%
COc1cc(/C=C2/C(=O)c3cccc([N+](=O)[O-])c3C2=O)c(Br)cc1O	x	24%	10µM*
COc1ccc(-c2ccc(C#N)c(SCC(=O)NCCc3ccccc3)n2)cc1OC	-2	-15%	u
CCOC(=O)C1CCCN(CC(=O)Nc2cccc(C(C)=O)c2)C1 (centres undefined)	x	12%	8%
CC(C)(C)OC(=O)COc1cc(OCC(=O)OC(C)(C)C)c2c(=O)cc(-c3ccccc3)oc2c1	7	-20%[38.3 µM]	6.3µM*
CC(=O)c1cccc(NC(=O)/C(=C\c2cccnc2)NC(=O)c2ccco2)c1	x	-4%	-6%
COc1cccc(-c2ccc(C#N)c(SCC(=O)NCCc3cccc(Cl)c3)n2)c1	-20	11µM*	-5%[46.1 µM]
COc1cc(C(=O)NC(=S)N(C)Cc2ccccc2)cc(OC)c1OC	x	2%	-8%
SMILES	IMPase cell inh	IMPase Li cell	NPSR antagonist
O=C(Nc1nc(-c2ccccc2)cs1)c1cccc([N+](=O)[O-])c1	-16	10%[38.3 µM]	-12%[46.1 µM]
CCN(CC)C(=O)CSc1ncnc2sc(C)c(C)c12	x	11%	15%
CC1=CN2C(=N)/C(=C/c3ccco3)C(=O)N=C2S1	x	5%	-24%
COc1cc(C2C(C(=O)c3ccco3)=C(O)C(=O)N2CCc2ccccc2)ccc1O (centres undefined)	-1	5%	-11%[46.1 µM]
Cc1[nH]c(N)nc(=S)c1CCC(=O)O	x	-5%	x
COc1cc(C2C(C(=O)c3ccco3)=C(O)C(=O)N2c2cc(C)on2)cc(Br)c1O (centres undefined)	-3	3%[38.3 µM]	-9%[46.1 µM]
COC(=O)[C@@]1(Cc2ccc(OC)cc2)[C@H]2c3cc(C(=O)N(C)C)n(Cc4ccccn4)c3C[C@H]2CN1C(=O)c1ccccc1	x	4%	x
Cc1onc(-c2ccccc2Cl)c1C(=O)Nc1nnc(-c2ccc(F)cc2)s1	u	-14%	-24%
COc1ccc(-c2csc(NC(=S)NC(=O)/C=C/c3ccccc3)n2)cc1Br	x	x	37%
Cn1c2ccccc2c2c3c(c4c5ccccc5n(CCC#N)c4c21)CNC3=O	x	3.5µM*	x
